# From PubChem BioAssay
# Several values for one entry are separate records, joined by “and”; a condition that tells them apart may be missing. Equal entries are not always repeated. Activity calls are given as the source filed them.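 The calls were made as follows, unless noted: active = compounds whose cell count with miR-34 switched on is under 0.7 times the count with it off; inactive = the rest.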
# Assays:
# [1] = compounds altering viability of human ES cells (AID 493140; call rule not given here;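 also: cells exposed to compounds for four days before counting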); details: human embryonic stem cell survival screen; stronger effect = higher value
# [2] = P. berghei load reduction in hepatocytes – cell-based, HepG2, luciferase luminescence, HepG2 viability, primary screen (AID 624349; in the data active = parasite load remaining mostly below about 12%, no sharp cut-off; inactive = mostly above about 10%;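 also: 100% = mean of DMSO negative control wells on the same plate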); details: P. berghei liver stage in HepG2, luciferase luminescence, concentration not given here; parasite load remaining: stronger effect = lower value; viability: measured here: HepG2 viability without parasites
# [3] = Wnt pathway potentiators raising nuclear beta-catenin – imaging, WNT3A-conditioned medium, mouse C2C12, NPC library, primary screen (AID 1117326; in the data active = nuclear beta-catenin stimulation mostly above about 4.2%, no sharp cut-off; inactive = mostly below about 10%); details: stronger effect = higher value
# [4] = stimulators of insulin release from INS-1E, primary screen, cell-based, 5 mM glucose, NPC library (AID 1117329;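 active = compound raises insulin release from rat beta cells at 5 mM glucose, no numeric limit stated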); details: rat INS-1E insulin secretion, at 10 µM, stronger effect = higher value
# [5] = growth inhibition of GSK3B-pretreated HCT116 cells – cell-based, CellTiter-Glo, 0.2 to 20 µM (AID 1117336;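 active = compounds lowering colon cancer cell viability after pretreatment blocking the GSK3B kinase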); details: HCT116 viability after GSK3B inhibitor, at 20 µM, stronger effect = higher value
# [6] = inhibition of endothelial tube formation, primary screen, imaging, VEGF stimulated, CD31 staining, tube area, NPC library (AID 1117340;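 active = compound that reduces growth-factor-driven endothelial tube area in a mixed cell culture, no cutoff stated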); details: VEGF-stimulated ADSC/ECFC co-culture, at 10 µM, stronger effect = higher value
# [7] = GLP1 release stimulators, primary, NCI-H716, NPC library (AID 1117341;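 active = compound raises GLP1 secretion from the human gut endocrine cells, with no numeric limit stated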); details: NCI-H716 cells, at 10 µM, stronger effect = higher value
# [8] = HCT116 colon cancer cell growth inhibition, primary screen, CellTiter-Glo luminescence, NPC library (AID 1117342;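 active = compounds that lower survival of HCT116 colon cancer cells in the luminescence readout, no numeric limit stated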); details: at 20 µM (top of the series)
# [9] = reduced SW480 viability measured with CellTiter-Glo, NPC library, primary (AID 1117343;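 active = compounds that lower viability of the colon cancer cells in the luminescence readout, with no numeric limit stated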); details: CellTiter-Glo luminescence; at 20 µM (top of the series) unless noted
# [10] = NPC library primary testing for decreased DLD-1 cell viability via CellTiter-Glo (AID 1117346;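 active = compounds that lower survival of DLD-1 colon cancer cells in the luminescence readout, no cutoff given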); details: DLD-1 viability, CellTiter-Glo luminescence; at 20 µM (top of the series)
# [11] = EMT-state selective cytotoxicity in co-culture – imaging, PC-3E GFP, TEM4-18 mCherry, primary screen (AID 1345086;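 active = compounds killing one labelled cell type while sparing the other, by normalised counts and ratio limits, not self-fluorescent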;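 as to all read-outs here: cells exposed to compound for 72 h before imaging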;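 as to red/green cell ratio (normalised): normalised mesenchymal count divided by normalised epithelial count so high means epithelial killing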); details: PC-3E GFP / TEM4-18 mCherry co-culture, imaging cell counts, at 1 µM; for red/green cell ratio (normalised): actives lie on both sides, counts scaled to control wells, 1 = unselective
# [12] = viability loss with induced miR-34 in A549 – imaging, A549 dox-inducible miR-34, nuclei and caspase counts, primary screen (AID 1347080); details: A549 miR-34 inducible, Hoechst nuclei count, 48 h
# [13] = MELAS cybrid and Rieske KO viability enhancers – cell-based, MELAS cybrids, Rieske KO mouse fibroblasts, CellTiter-Glo, primary screen (AID 1508586;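 active = mean z-score across replicates of 1.96 or higher in either the MELAS or the Rieske mutant cell line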;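 also: z relative to plate mean and SD of compound and empty wells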); details: low glucose
# [14] = biological target: NAD(+) hydrolase SARM1 (Homo sapiens) (UniProt Q6SZW1); assay: blocking NAD cleavage by SARM1 SAM-TIR – cell lysate, NAD-Glo luminescence (AID 1508614;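 active = compound whose remaining NAD level is above about 45 nM, limit read from the data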;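 also: higher remaining NAD means stronger inhibition of SARM1 NADase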); details: SAM-TIR HEK293T lysate NADase, at 1 µM, stronger effect = higher value
# Sequence of NAD(+) hydrolase SARM1 (Homo sapiens) (Q6SZW1 whole entry, looked up): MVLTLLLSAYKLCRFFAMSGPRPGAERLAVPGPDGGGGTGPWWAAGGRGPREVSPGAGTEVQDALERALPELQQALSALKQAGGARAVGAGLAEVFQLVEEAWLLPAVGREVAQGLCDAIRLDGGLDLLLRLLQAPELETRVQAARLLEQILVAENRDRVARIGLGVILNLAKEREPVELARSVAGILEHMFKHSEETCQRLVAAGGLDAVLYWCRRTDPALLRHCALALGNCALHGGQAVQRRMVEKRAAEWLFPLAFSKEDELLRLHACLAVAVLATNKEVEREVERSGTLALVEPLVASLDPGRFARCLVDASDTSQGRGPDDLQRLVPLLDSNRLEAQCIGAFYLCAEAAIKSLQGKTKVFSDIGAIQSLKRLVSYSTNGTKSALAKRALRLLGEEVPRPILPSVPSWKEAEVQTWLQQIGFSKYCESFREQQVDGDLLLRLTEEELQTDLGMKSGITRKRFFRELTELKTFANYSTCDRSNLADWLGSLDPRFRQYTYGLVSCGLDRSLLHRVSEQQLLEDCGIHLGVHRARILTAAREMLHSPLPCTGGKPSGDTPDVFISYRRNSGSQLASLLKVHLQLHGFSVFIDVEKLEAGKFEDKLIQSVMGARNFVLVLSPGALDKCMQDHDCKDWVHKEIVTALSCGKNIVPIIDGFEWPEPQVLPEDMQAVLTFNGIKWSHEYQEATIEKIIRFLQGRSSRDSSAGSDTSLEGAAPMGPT
# [15] = measured here: epithelial PC-3E GFP cell survival
# [16] = measured here: mesenchymal TEM4-18 mCherry cell survival
# [17] = stronger effect = lower value, cell number ratio, induced over uninduced
# [18] = measured here: relative caspase fold change +Dox/-Dox
# [19] = measured here: total cells with miR-34 induction, stronger effect = lower value
# [20] = measured here: total cells without miR-34 induction
# [21] = MELAS cybrid survival, CellTiter-Glo 48 h, stronger effect = higher value
# [22] = Rieske KO mouse fibroblast survival, CellTiter-Glo 72 h
structure (smiles),measurement,setting,value
CC(C)(Oc1ccc(C2CC2(Cl)Cl)cc1)C(=O)O (stereo unspecified),survival,[1],3.17 (inactive)
same,parasite load remaining,[2],67% (inactive)
same,viability,[2],69.5%
same,nuclear beta-catenin stimulation,[3]; at 10 µM,-1.2% (inactive)
same,nuclear beta-catenin stimulation,"[3]; stimulation, at 2 µM",-1%
same,insulin secretion stimulation,[4],-1.6% (inactive)
same,viability decrease,[5],0.1% (inactive)
same,tube area decrease,[6],-3% (inactive)
same,GLP1 secretion stimulation,[7],1.4% (active)
same,inhibition of viability,[8],-3.5% (inactive)
same,viability decrease (inhibition),[9],-7.2% (inactive)
same,viability decrease (inhibition),[10],-11.1% (inactive)
same,red/green cell ratio (normalised),[11],1.11 (inactive)
same,normalised cell number,[11]; [15],1.15
same,normalised cell number,[11]; [16],1.28
same,fold change,[12]; [17],1.01 (inactive) and 0.95 (inactive) and 0.923 (inactive)
same,fold change,[12]; [18],2.14 and 0.705 and 0.604
same,cell count,[12]; [19],9720 and 9780 and 8880
same,cell count,[12]; [20],9650 and 10300 and 9610
same,z-score,[13]; [21],-0.289 (inactive) and 0.864 (inactive)
same,z-score,[13]; [22],-0.625 and 0.179
same,remaining NAD,[14],10 nM (inactive)
COc1cc2c(c(OC)c1OC)-c1ccc(OC)c(=O)cc1[C@@H](NC(C)=O)CC2,survival,[1],0.333 (inactive)
same,nuclear beta-catenin stimulation,[3]; at 10 µM,77.5% (active)
same,nuclear beta-catenin stimulation,"[3]; stimulation, at 2 µM",72.6%
same,insulin secretion stimulation,[4],2.2% (inactive)
same,viability decrease,[5],97.2% (active)
same,tube area decrease,[6],105% (active)
same,GLP1 secretion stimulation,[7],-3.6% (inactive)
same,inhibition of viability,[8],75% (active)
same,viability decrease (inhibition),[9],43.3% (inactive)
same,viability decrease (inhibition),[10],58.2% (active)
same,red/green cell ratio (normalised),[11],1.19 (inactive)
same,normalised cell number,[11]; [15],0.19
same,normalised cell number,[11]; [16],0.23
same,fold change,[12]; [17],1.43 (inactive) and 1.18 (inactive) and 0.984 (inactive)
same,fold change,[12]; [18],1.13 and 1.5 and 0.402
same,cell count,[12]; [19],1890 and 1930 and 1700
same,cell count,[12]; [20],1330 and 1630 and 1730
same,z-score,[13]; [21],-2.22 (inactive)
same,z-score,[13]; [22],-0.272
same,remaining NAD,[14],10 nM (inactive)
CCN(CC)C(=O)c1ccc(O)c(OC)c1,survival,[1],14.3 (inactive)
same,parasite load remaining,[2],98.8% (inactive) and 82.6% (inactive) and 34.4% (inactive)
same,viability,[2],116% and 78.8% and 105%
same,nuclear beta-catenin stimulation,[3]; at 10 µM,0.4% (inactive)
same,nuclear beta-catenin stimulation,"[3]; stimulation, at 2 µM",-0.5%
same,insulin secretion stimulation,[4],-1.1% (inactive)
same,viability decrease,[5],-5.6% (inactive)
same,tube area decrease,[6],19.7% (inactive)
same,GLP1 secretion stimulation,[7],-0.9% (inactive)
same,inhibition of viability,[8],-33.9% (inactive)
same,viability decrease (inhibition),[9],107% (active)
same,viability decrease (inhibition),[10],-2.25% (inactive)
same,red/green cell ratio (normalised),[11],1.01 (inactive)
same,normalised cell number,[11]; [15],1.04
same,normalised cell number,[11]; [16],1.06
same,fold change,[12]; [17],0.99 (inactive) and 0.899 (inactive) and 0.849 (inactive)
same,fold change,[12]; [18],1.08 and 1.38 and 3.96
same,cell count,[12]; [19],10300 and 8560 and 11800
same,cell count,[12]; [20],10400 and 9520 and 13900
same,z-score,[13]; [21],-0.598 (inactive)
same,z-score,[13]; [22],-0.406
same,remaining NAD,[14],10 nM (inactive)
Cc1cc(=O)oc2cc(O)ccc12,survival,[1],5.33 (inactive)
same,parasite load remaining,[2],118% (inactive)
same,viability,[2],98.7%
same,nuclear beta-catenin stimulation,[3]; at 10 µM,-0.6% (inactive)
same,nuclear beta-catenin stimulation,"[3]; stimulation, at 2 µM",-0.4%
same,insulin secretion stimulation,[4],-1.7% (inactive)
same,viability decrease,[5],-10.2% (inactive)
same,tube area decrease,[6],-7.2% (inactive)
same,GLP1 secretion stimulation,[7],3.1% (inactive)
same,inhibition of viability,[8],13.6% (inactive)
same,viability decrease (inhibition),[9],12.3% (inactive)
same,viability decrease (inhibition),[10],-2.45% (inactive)
same,red/green cell ratio (normalised),[11],0.94 (inactive)
same,normalised cell number,[11]; [15],1.05
same,normalised cell number,[11]; [16],0.99
same,fold change,[12]; [17],0.873 (inactive) and 0.847 (inactive) and 0.939 (inactive)
same,fold change,[12]; [18],1.07 and 1.58 and 0.709
same,cell count,[12]; [19],8530 and 9030 and 8940
same,cell count,[12]; [20],9770 and 10700 and 9520
same,z-score,[13]; [21],-0.289 (inactive) and 0.464 (inactive)
same,z-score,[13]; [22],0.286 and 0.338
same,remaining NAD,[14],10 nM (inactive)
